As usually defined, the viability is a read-out of living cells in per cent, often relative to untreated cells. The inhibition is the change of the read-out against control, counted positive when it falls.

Consider ten molecules from PubChem BioAssay.

Inconclusive results are not listed. The source made the active and inactive calls.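 The calls were made as follows, unless noted: active = cell viability at or below a set limit in both duplicate runs, the limit being the all-compound median minus 4 SD (cut at about 23% in these data, passing the limit was not always enough); inconclusive = no clear call, values can overlap the other calls; inactive = the rest.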

Assay [1] can be described thus: reducers of endogenous Her2 protein level, primary screen, SKBR3 breast tumor cells, AlphaScreen, ATP viability (AID 461;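 active = Her2 level under about 52% in both replicate screens, with viability over 70% of control, limit read from the data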;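 as to Her2 level: lower value means less Her2 protein in the cells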;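 as to viability: percent of carrier control wells set as 100% viability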). The conditions noted are these: 18-24 h, measured here: SKBR3 viability, ATP luminescence, at 10 µM. A general note: Alpha assays give light when donor and acceptor beads are brought close together.
For assay [2], the target named is Receptor tyrosine-protein kinase erbB-2 (Homo sapiens) (UniProt P04626). Described as above. Particulars: 18-24 h, at 10 µM, stronger effect = lower value.
Receptor tyrosine-protein kinase erbB-2 (Homo sapiens), sequence (P04626 whole entry, looked up): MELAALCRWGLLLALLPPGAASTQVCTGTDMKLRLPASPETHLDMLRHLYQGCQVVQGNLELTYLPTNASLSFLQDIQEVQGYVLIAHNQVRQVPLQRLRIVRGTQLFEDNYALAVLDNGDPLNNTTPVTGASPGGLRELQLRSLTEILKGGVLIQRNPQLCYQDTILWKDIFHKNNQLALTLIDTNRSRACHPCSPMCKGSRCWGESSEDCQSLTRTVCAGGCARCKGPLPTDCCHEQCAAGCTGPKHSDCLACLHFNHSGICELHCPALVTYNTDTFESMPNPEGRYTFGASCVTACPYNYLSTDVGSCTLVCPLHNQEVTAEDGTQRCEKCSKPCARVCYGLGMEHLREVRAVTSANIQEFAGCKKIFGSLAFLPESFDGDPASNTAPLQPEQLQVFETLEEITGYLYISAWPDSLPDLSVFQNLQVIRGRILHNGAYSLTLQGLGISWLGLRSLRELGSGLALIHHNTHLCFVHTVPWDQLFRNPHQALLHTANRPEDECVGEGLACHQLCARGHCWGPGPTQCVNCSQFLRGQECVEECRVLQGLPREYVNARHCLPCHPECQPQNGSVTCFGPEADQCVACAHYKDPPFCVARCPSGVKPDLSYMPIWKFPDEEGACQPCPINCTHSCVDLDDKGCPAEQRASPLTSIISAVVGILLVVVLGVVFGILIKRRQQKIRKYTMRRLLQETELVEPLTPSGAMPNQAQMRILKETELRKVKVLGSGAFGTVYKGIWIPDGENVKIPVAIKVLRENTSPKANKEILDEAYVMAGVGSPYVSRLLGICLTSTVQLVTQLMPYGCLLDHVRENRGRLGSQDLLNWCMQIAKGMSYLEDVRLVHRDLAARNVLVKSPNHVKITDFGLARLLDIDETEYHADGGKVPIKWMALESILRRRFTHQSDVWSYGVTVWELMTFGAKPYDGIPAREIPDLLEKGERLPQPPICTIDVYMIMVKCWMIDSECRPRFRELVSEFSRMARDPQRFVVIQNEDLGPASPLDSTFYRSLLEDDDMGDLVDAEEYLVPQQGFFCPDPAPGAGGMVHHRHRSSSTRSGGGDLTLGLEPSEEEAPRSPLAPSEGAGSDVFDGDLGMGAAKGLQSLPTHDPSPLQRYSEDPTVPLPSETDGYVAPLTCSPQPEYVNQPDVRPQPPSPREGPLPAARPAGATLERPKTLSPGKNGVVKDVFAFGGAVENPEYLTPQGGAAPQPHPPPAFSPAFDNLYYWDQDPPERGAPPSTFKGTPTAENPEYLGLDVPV
The nature of assay [3]: SK-BR-3 cell growth inhibitors, pilot screen, 24 h, human (AID 572;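 active = viability at or below 10% of carrier control in both of two separate runs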;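 also: compound exposure lasted between 18 and 24 h rather than exactly 24 h; 100% = carrier-treated control wells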). The conditions noted are these: SK-BR-3 viability, CellTiter-Glo luminescence, at 10 µM, stronger effect = lower value.
The nature of assay [4]: HUVEC growth inhibition – cell-based, human, primary screen (AID 575;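 active = viability at or below 30% in both replicate assays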;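 also: 100% = median of untreated cell wells with 0.1% DMSO on each plate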). Particulars: HUVEC proliferation, CellTiter-Glo luminescence, 72 h; at 10 µM; stronger effect = lower value.
A short description of assay [5]: growth inhibitors of H69AR lung tumor, primary screen, human, duplicate replicates (AID 580;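 active = viability at or under a set limit in both replicates, limit being median viability minus 3 SD, cut at about 48% in these data, passing the limit was not always enough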;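 also: 100% = mean luminescence of untreated wells and 0% = no signal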). Particulars: H69AR lung tumor cells viability, ATP luminescence, 72 h; at 10 µM; stronger effect = lower value.
Assay [6] in a line: reversal of MRP1-mediated doxorubicin resistance, pilot screen, H69AR cells, doxorubicin co-treatment (AID 601;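 active = viability loss from added drug above about 55%, and viability with drug at most 40%, in both replicates, limit read from the data, passing the limit was not always enough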). Particulars: CellTiter-Glo, 72 h, at 10 µM; for differential viability (reversal): stronger effect = higher value. Background: Cellular ATP, detected with luciferase, serves as a proxy for viable cell number.
Assay [7] can be described thus: 384-well plate pilot, post-Golgi transport modulator project, inhibition of yeast transport mutant growth (AID 636; in the data active = inhibition above about 31%). The conditions noted are these: absorbance 615 nm, about 18 h, stronger effect = higher value.
A short description of assay [8]: growth suppression of yeast trafficking mutant, preliminary HTS, modulators of trafficking downstream of Golgi apparatus project, 1536-format plate, OD 615 nm (AID 637; in the data active = inhibition above about 30%). The conditions noted are these: yeast transport mutant growth, absorbance 615 nm, 18 h; stronger effect = higher value.
Assay [9] is described as follows: OD615 S. cerevisiae growth inhibition, permissive medium, pilot counter-assay, permissive growth control for S. cerevisiae lifespan shortening project (AID 705;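 active = growth inhibition above 25% in both replicates, a cutoff set 3 SD above the mean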). The conditions noted are these: OD615, 24 h, at 10 µM, stronger effect = higher value.
The nature of assay [10]: Restrictive medium S. cerevisiae growth inhibition, OD615, pilot screen of yeast lifespan reduction project, restrictive growth control (AID 706;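 active = growth inhibition above a set limit, 3 SD over mean compound inhibition, in both replicates, cut at about 43% in these data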;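 also: modified DeaD lifespan yeast strain shifted to restrictive glucose medium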). Particulars: OD615, 48 h, at 10 µM, stronger effect = higher value.
Assay [11] is described as follows: viability gain of MRP-1-high H69AR cells under doxorubicin, pilot screen, MRP-1 activator project, CellTiter-Glo, duplicate (AID 807;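 active = viability increase at or above a cutoff of the median across tested compounds plus 3 SD, cut at about 8.5% in these data, passing the limit was not always enough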;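 also: compound pretreatment 18-22 h then 72 h combined with doxorubicin; 0% = doxorubicin alone and 100% = vehicle without doxorubicin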). Particulars: H69AR viability with doxorubicin, CellTiter-Glo luminescence; at 10 µM; stronger effect = higher value.
The nature of assay [12]: growth suppression of beta-catenin knockout HCT116, pilot screen, human colon tumor cells (AID 823).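 Also: 0% = wells killed by 20 µM Hyamine and 100% = untreated DMSO cell wells.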 The conditions noted are these: CellTiter-Glo, 60 h, at 10 µM, stronger effect = lower value.
Assay [13] can be described thus: growth suppression of PTEN-deleted HCT116, pilot screen, cell-based, HCT116 clonal line, CellTiter-Glo (AID 824;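 active = viability at or below 27.92% in each of two runs, the all-compound median minus 4 SD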;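 also: 0% = 20 µM Hyamine control and 100% = vehicle cell control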). Particulars: 60 h, at 10 µM, stronger effect = lower value.
Assay [14] is described as follows: inhibitors of the yeast RAM network, pilot screen, dse1pr::URA3 reporter, 5-FOA selection (AID 869;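 active = inhibition over a set limit, the all-compound mean plus 3 SD, in both replicate runs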;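 also: 0% = DMSO wells with no growth and 100% = 10 µM 1-NA-PP1 with full growth; RAM network block rescues cells from 5-FOA so hits raise OD615 growth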). Particulars: S. cerevisiae dse1pr::URA3 5-FOA growth, OD615, 2 d; at 10 µM; stronger effect = higher value; strain carries analog-sensitive mutant Cbk1 kinase.
Assay [15] can be described thus: RAM signaling pathway blockade in yeast – S. cerevisiae, Pdr1DBD-CYC8 efflux-inhibited sensitized strain, primary screen (AID 1298;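 active = RAM network inhibition above 8.4% in each of two replicates, 3 SD over the compound average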;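 also: 0% = DMSO untreated cells without growth and 100% = 10 µM 1-NA-PP1 full growth; higher means more yeast growth rescued from 5-FOA killing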). The conditions noted are these: S. cerevisiae cbk1-as DSE1-URA3 strain, 5-FOA growth OD615, 2 d; at 50 µM; stronger effect = higher value.
The mark [16] stands for this setting: H69AR cells + 2 uM doxorubicin, measured here: viability with 2 uM doxorubicin, stronger effect = lower value.
Setting [17] is: H69AR cells, compound alone cytotoxicity.

`Cn1c(=O)c2c(nc(SCCOc3ccc4ccc(=O)oc4c3)n2C)n(C)c1=O`: the viability in assay [1] was 98.5%; in assay [3], 98.5% (inactive); in assay [4], 102% (inactive); in assay [5] it was 104% (inactive); in assay [6] (setting [16]), 89.6%; in assay [6] (setting [17]), 104%. Moreover, the values for the viability in [12] and in assay [13] were 99% (inactive) and 103% (inactive), respectively. In [2], the Her2 level was 91.5% (inactive). In assay [6] (H69AR cells + 2 uM doxorubicin), the differential viability (reversal) is 14.3% (inactive). In addition, the figures for the inhibition in assay [7], in [8] and in assay [14] were -2.93% (inactive), -1.97% (inactive) and 0.27% (inactive), respectively. The growth inhibition was -4.61% (inactive) in [9] and 1.18% (inactive) in assay [10]. Further, the viability increase in assay [11] was 1.22% (inactive). Further, in assay [15], the RAM network inhibition is 2.41% (inactive).
With `CCOC(=O)C(C)Sc1nnc(Cc2cc(=O)[nH]c(=O)[nH]2)n1-c1ccc(Cl)cc1` (stereo not given), the viability is 92.5% in [1]; 92.5% (inactive) in assay [3]; 102% (inactive) in [4]; 103% (inactive) in assay [5]; 98.2% in assay [6] (setting [16]); 103% in assay [6] (setting [17]). The results for the viability in [12] and in assay [13] were 104% (inactive) and 105% (inactive), respectively. In assay [2], the Her2 level is 96.5% (inactive). Moreover, the differential viability (reversal) in assay [6] (H69AR cells + 2 uM doxorubicin) is 4.81% (inactive). Also, the inhibition in assay [7] was 1.54% (inactive); in assay [8], 5.5% (inactive); in assay [14] it was 1.45% (inactive). Also, the growth inhibition in [9] is -16.5% (inactive); in [10] it was -11.5% (inactive). In assay [11], the viability increase was 0.97% (inactive). The RAM network inhibition in assay [15] was 5.81% (inactive).
Consider `COc1ccc(C(=O)NCc2nc3ccccc3[nH]2)cc1OC`, for which the viability in [1] was 110%; in [3], 110% (inactive); in assay [4], 101% (inactive); in assay [5], 107% (inactive); in assay [6] (setting [16]), 90.2%; in assay [6] (setting [17]), 107%. The viability was 102% (inactive) in assay [12] and 98.2% (inactive) in [13]. Further, the Her2 level in assay [2] was 115% (inactive). For the same molecule, the differential viability (reversal) in assay [6] (H69AR cells + 2 uM doxorubicin) was 16.6% (inactive). The values for the inhibition in assay [7], in assay [8] and in assay [14] were -3.6% (inactive), -6.67% (inactive) and 2.96% (inactive), respectively. Also, the growth inhibition is -9.82% (inactive) in assay [9] and -15% (inactive) in [10]. In addition, in assay [11], the viability increase was 0.84% (inactive). In assay [15], the RAM network inhibition was 6.63% (inactive).
For the molecule `CCn1cc(C(=O)NCCCOC)c(=O)c2cc(S(=O)(=O)N(C)C)ccc21`, the viability in [1] was 92%; in assay [3], 92% (inactive); in [4], 89.3% (inactive); in assay [5] it was 87.6% (inactive); in assay [6] (setting [16]), 111%; in assay [6] (setting [17]), 87.6%. Further, the viability in assay [12] was 97.6% (inactive); in assay [13] it was 94.2% (inactive). The Her2 level in [2] is 106% (inactive). In addition, the differential viability (reversal) in [6] (H69AR cells + 2 uM doxorubicin) was -23.8% (inactive). In addition, the inhibition in assay [7] was -1.73% (inactive); in assay [8], -5.33% (inactive); in assay [14], 0.395% (inactive). Moreover, the growth inhibition in [9] is -8.04% (inactive); in assay [10], -9.63% (inactive). The viability increase in assay [11] was -2.52% (inactive). Further, the RAM network inhibition in assay [15] is 0.52% (inactive).
As to `CC(=O)c1cc2c(cc1NC(=O)CN1CCN(C(=O)c3ccco3)CC1)OCO2`, the viability in assay [1] was 90%; in [3], 90% (inactive); in assay [4], 92.5% (inactive); in assay [5], 86.3% (inactive); in [6] (setting [16]), 89.5%; in assay [6] (setting [17]), 86.3%. The viability in assay [12] was 98.2% (inactive); in assay [13], 97% (inactive). Besides, the Her2 level in [2] is 120% (inactive). The differential viability (reversal) in assay [6] (H69AR cells + 2 uM doxorubicin) is -3.21% (inactive). Besides, the values for the inhibition in assay [7], in assay [8] and in [14] were -5.47% (inactive), -3.5% (inactive) and 2.79% (inactive), respectively. Further, the figures for the growth inhibition in [9] and in assay [10] were 0.565% (inactive) and -17.1% (inactive), respectively. The viability increase in assay [11] is -3.21% (inactive). In addition, the RAM network inhibition in assay [15] is 0.37% (inactive).
Take `COc1ccc(S(=O)(=O)N(C)C2CCN(C)CC2)cc1`: the viability in assay [1] is 108%; in assay [3], 108% (inactive); in assay [4], 93.2% (inactive); in assay [5], 93.4% (inactive); in assay [6] (setting [16]), 82.3%; in assay [6] (setting [17]), 93.4%. Further, the figures for the viability in [12] and in assay [13] were 100% (inactive) and 96.9% (inactive), respectively. Also, the Her2 level in assay [2] is 98% (inactive). The differential viability (reversal) in [6] (H69AR cells + 2 uM doxorubicin) was 11.1% (inactive). Moreover, the inhibition is -4.8% (inactive) in assay [7], -2% (inactive) in assay [8] and 0.835% (inactive) in [14]. The results for the growth inhibition in assay [9] and in assay [10] were -6.05% (inactive) and -10.2% (inactive), respectively. In addition, in assay [11], the viability increase is -3.82% (inactive). In [15], the RAM network inhibition is 5.99% (inactive).
Take `Oc1ccc2ccccc2c1CN1CCN(c2ccccc2F)CC1`: the viability in [1] was 110%; in assay [3], 110% (inactive); in assay [4], 90.1% (inactive); in [5], 76.6% (inactive); in assay [6] (setting [16]), 73.5%; in [6] (setting [17]), 76.6%. The viability in [12] is 95.4% (inactive); in assay [13] it was 93.9% (inactive). Further, in assay [2], the Her2 level is 90% (inactive). In assay [6] (H69AR cells + 2 uM doxorubicin), the differential viability (reversal) is 3.1% (inactive). For the same molecule, the values for the inhibition in assay [7], in assay [8] and in assay [14] were -3.47% (inactive), -0.33% (inactive) and 0.72% (inactive), respectively. Further, the growth inhibition in assay [9] is -13.8% (inactive); in assay [10], -10.6% (inactive). In [11], the viability increase is -5.72% (inactive). Also, the RAM network inhibition in [15] was 0.16% (inactive).
For the molecule `CCOc1cc(C2NC(=O)NC(O)(C(F)(F)F)C2C(=O)c2ccccc2)ccc1OC` (stereo not given), the viability in assay [1] was 108%; in assay [3], 108% (inactive); in [4], 104% (inactive); in assay [5], 102% (inactive); in assay [6] (setting [16]), 96.6%; in assay [6] (setting [17]) it was 102%. The viability was 109% (inactive) in assay [12] and 97.8% (inactive) in assay [13]. Moreover, the Her2 level in [2] was 110% (inactive). Further, the differential viability (reversal) in assay [6] (H69AR cells + 2 uM doxorubicin) was 5.23% (inactive). Further, the inhibition in [7] is -4.46% (inactive); in assay [8], -8.2% (inactive); in assay [14], 0.24% (inactive). Also, the growth inhibition in assay [9] was -0.49% (inactive); in assay [10] it was 19.4% (inactive). Further, in assay [11], the viability increase is -0.8% (inactive). The RAM network inhibition in assay [15] was 0.2% (inactive).
For the molecule `O=C(Nc1ccncc1)c1cccc(F)c1`, the viability was 103% in [1]; 103% (inactive) in [3]; 91.5% (inactive) in [4]; 92% (inactive) in assay [5]; 92% in [6] (setting [16]); 92% in [6] (setting [17]). The viability in [12] was 98.4% (inactive); in assay [13], 91.4% (inactive). For the same molecule, the Her2 level in assay [2] was 130% (inactive). Besides, the differential viability (reversal) in [6] (H69AR cells + 2 uM doxorubicin) is -0.005% (inactive). The inhibition in assay [7] was -3.08% (inactive); in [8], -2.33% (inactive); in assay [14], -0.02% (inactive). Also, the growth inhibition in assay [9] is -5.12% (inactive); in assay [10], 3.45% (inactive). The viability increase in assay [11] was -1.19% (inactive). In [15], the RAM network inhibition is 2.86% (inactive).
In the case of `COc1ccccc1N1CCN(CC(O)c2ccc3cc[nH]c3c2)CC1` (stereo not given), the viability in assay [1] is 99%; in assay [3], 99% (inactive); in assay [4] it was 95.6% (inactive); in [5], 88.8% (inactive); in assay [6] (setting [16]) it was 77.4%; in [6] (setting [17]), 88.8%. Also, the viability in assay [12] is 60.7% (inactive); in assay [13], 61.7% (inactive). Besides, the Her2 level in [2] was 112% (inactive). Also, the differential viability (reversal) in assay [6] (H69AR cells + 2 uM doxorubicin) is 11.4% (inactive). In addition, the inhibition in [7] was -3.33% (inactive); in assay [8], 2.46% (inactive); in [14], 1.87% (inactive). Moreover, the growth inhibition in [9] was 3.54% (inactive); in assay [10] it was 5.26% (inactive). Moreover, in [11], the viability increase is -4.68% (inactive). For the same molecule, the RAM network inhibition in assay [15] is 1.54% (inactive).
